From ChEMBL document CHEMBL1857833, “Screening and optimization of specific chemical series against human African Trypanosomiasis (HAT)”
Values joined by “and” are separate entries in the source; they are usually repeats but may differ in a detail not shown here. Identical values can stand only once. The campaign covered roughly 4,400 compounds. About 390 (8.9%) showed an effect of 50% or more. The entries come from a sample that favours strong results as a whole.

Each molecule was assayed on Trypanosoma brucei (assay: DNDI: Inhibition of Human African Trypanosomiasis, SBRI 427, in vitro at 2 ug.mL-1).
Assay type: functional

SMILES	% inhibition
Cc1ccc(Oc2nc(C)ccc2/C(=N/O)N2CCCCC2)c(C)c1	0%
Cc1ccc(/C(=N/O)N2CCCC2)c(OCc2ccccc2C)n1	10%
Cc1ccc(/C(=N/O)NCc2cccs2)c(Oc2cc(Cl)ccc2Cl)n1	16%
COCC(C)N/C(=N\O)c1cccnc1OCC(C)C (configuration not stated)	5%
CCOc1cccc(-c2nc(CN3CCN(c4ccccc4)CC3)co2)c1	17%
Brc1ccccc1-c1nc(CNCCCn2ccnc2)co1	2%
COc1ccccc1CN/C(=N\O)c1ccc(C)nc1Oc1ccc(F)c(Cl)c1	11%
Cc1ccccc1CN/C(=N\O)c1cccnc1Oc1cc(Cl)ccc1Cl	99%
CCOc1ccc(-c2nc(CNCc3ccccc3C(F)(F)F)co2)cc1	1%
Cc1ccc(/C(=N/O)N2CC=CC2)c(Oc2cccc3ccc(C)nc23)n1	28%
CN(Cc1coc(-c2ccc(C(F)(F)F)cc2)n1)C1CCN(Cc2ccccc2)C1 (configuration not stated)	0%
CSc1ccc(Oc2ncccc2/C(=N/O)NCc2ccccn2)cc1C	2%
CCOc1ccccc1CN/C(=N\O)c1cccnc1Oc1ccc(C(C)C)cc1	99%
Cc1ccc(CN/C(=N\O)c2ccc(Oc3cc(Cl)ccc3Cl)nc2)o1	9%
CCC(NCc1coc(-c2ccc(Br)cc2)n1)c1ccccc1 (configuration not stated)	-22% and -13%
Cc1ccc(Oc2cc(/C(=N/O)NCC(C)(C)C)ccn2)c(C)c1	96%
CN(C)CCNCc1coc(-c2cccc3ccccc23)n1	22%
CCCC(CCC)NCc1coc(-c2ccccc2OCC)n1	98%
CCOc1ccc(Oc2cc(/C(=N/O)NCc3ccc(OC)cc3)ccn2)cc1	-4%
CCN(CC)CCNCc1coc(-c2cccc(C)c2)n1	26%
CSc1ccc(Oc2nc(C)ccc2/C(=N/O)NCc2ccccc2C)cc1	7%
Cc1cc(C)cc(Oc2ccc(/C(=N/O)NCC3CCCO3)cn2)c1 (configuration not stated)	-3%
COc1ccccc1CN/C(=N\O)c1ccc(C)nc1OC1CCC1	6%

SMILES	% inhibition
Cc1ccc(-c2nc(CN3CCN(C(=O)C4CCCO4)CC3)co2)cc1 (configuration not stated)	21%
Clc1ccc(-c2nc(Cn3cnc(-c4ccccc4)c3)co2)c(Cl)c1	7%
Fc1cccc(-c2nc(CN3CCN(c4ncccn4)CC3)co2)c1	6%
Cc1cc(C)cc(Oc2nc(C)ccc2/C(=N/O)Nc2ccc(C(C)C)cc2)c1	0%
CC(C)c1ccc(N/C(=N\O)c2ccnc(Oc3ccc(F)c(F)c3)c2)cc1	22%
Cc1ccc(/C(=N/O)N(C)c2ccccc2)c(Oc2ccc(Cl)cc2)n1	22%
COc1ccc(Oc2nc(C)ccc2/C(N)=N/O)cc1	9%
Cc1ccc(Oc2ncccc2/C(=N/O)NCc2ccncc2)c2c1CCC2	8%
O/N=C(/c1ccnc(Oc2ccc(F)c(F)c2)c1)N1CCCCCC1	12%
COc1ccccc1CN/C(=N\O)c1cccnc1Oc1cccc(C)c1C	7%
O/N=C(\NCc1cccs1)c1cccnc1Oc1ccc2oc3ccccc3c2c1	75%
O/N=C(\NCc1ccccc1)c1cccnc1Oc1c(F)c(F)cc(F)c1F	10%
Cc1ccc(/C(=N/O)N(C)Cc2ccco2)c(Oc2cccnc2)n1	13%
CCCCN(Cc1coc(-c2ccccc2Cl)n1)c1ccccc1	10%
COc1cc2c(cc1OC)C(C(C)C)N(Cc1coc(-c3ccc(C)cc3)n1)CC2 (configuration not stated)	27%
COc1cc(C)ccc1Oc1nc(C)ccc1/C(=N/O)NCc1cc(C)cc(C)c1	98%
Cc1ccc(/C(=N/O)N2CCCC2)c(Oc2ccc3ccccc3c2)n1	25%
COCCN(CCOC)Cc1coc(-c2ccc(Cl)cc2Cl)n1	6%
O/N=C(\NCc1ccccn1)c1cccnc1Oc1ccc(Cl)cc1	10%
CCOc1ccccc1CN/C(=N\O)c1cccnc1OCc1ccccc1F	55%
CCOc1cccc(-c2nc(CNCCc3cccc(OC)c3)co2)c1	8%
CCCN(CCC)Cc1coc(-c2cccs2)n1	22%
C[C@@H]1C(NCc2coc(-c3cccc4ccccc34)n2)C[C@H]2C[C@@H]1C2(C)C (some centres not stated)	95%

SMILES	% inhibition
CCCN/C(=N\O)c1cccnc1Oc1ccccc1	8%
O/N=C(/c1ccc(Oc2cccc3c2CCCC3)nc1)N1CCSCC1	21%
O/N=C(\NCc1cccnc1)c1cccnc1Oc1ccc(Cl)cc1	4%
CC1CC(C)CN(/C(=N\O)c2cccnc2Oc2ccccc2)C1 (configuration not stated)	10%
CCN(C)Cc1coc(-c2cccc(F)c2)n1	-10%
Fc1ccc(N2CCN(Cc3coc(-c4ccc(Cl)cc4Cl)n3)CC2)cc1	14%
CC(NCc1coc(-c2ccc(C(F)(F)F)cc2)n1)c1ccccc1 (configuration not stated)	2%
O/N=C(\NCc1cccs1)c1cccnc1Oc1c(F)cccc1F	73%
Clc1ccccc1-c1nc(CN2CCN(c3ncccn3)CC2)co1	-3%
COc1ccc(-c2nc(CNCC3CCCO3)co2)cc1 (configuration not stated)	-10%
CC1CCCN1/C(=N\O)c1ccc(Oc2ccc3ccccc3c2)nc1 (configuration not stated)	99%
NCCc1cn(Cc2coc(-c3cccs3)n2)c2ccccc12	-15%
CCN(/C(=N\O)c1cccnc1Oc1ccc2c(c1)CCCC2)C(C)C	3%
COc1ccc(-c2nc(CNCCc3ccccc3OC)co2)cc1	-4%
Cc1ccccc1CNCc1coc(-c2ccc(O)cc2)n1	1%
CCC(CC)N/C(=N\O)c1cccnc1Oc1ccc(OC)cc1	100%
O/N=C(\NCc1ccncc1)c1ccc(Oc2ccc3oc4ccccc4c3c2)nc1	-14%
CSCCN/C(=N\O)c1cccnc1OCC(C)C	-5%
CC1CCCC(NCc2coc(-c3ccccc3Br)n2)C1C (configuration not stated)	98%
CN(Cc1coc(-c2ccc(O)cc2)n1)C(c1ccccc1)c1ccccc1	-30%
CCN(/C(=N\O)c1ccnc(Oc2ccc(F)c(F)c2)c1)C(C)C	43%
